# The source made the active and inactive calls.
# Legend:
# [1] = test system: Plasmodium falciparum Sir2 (PF13_0152, Sir2A); assay: pfSir2 binders on small-molecule microarrays, primary screen, biochemical, small-molecule microarray, 635 nm fluorescence (AID 1098); conditions: small-molecule microarray binding, fluorescence 635 nm; higher = more signal;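 further: score merges spot fluorescence intensity with its signal-to-noise ratio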
# [2] = small-molecule microarray binders of probe aDKK1, primary screen, biochemical, biotinylated probe, 635/667 nm fluorescence (AID 1099); conditions: higher = more signal;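 further: score merges 667nm spot fluorescence with signal to noise across triplicate slides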
# [3] = small-molecule microarray binders of probe aCHRDL2, primary screen, biochemical, biotinylated probe, 635/667 nm fluorescence (AID 1100); conditions: higher = more signal
# [4] = splicing luciferase reporter signal modulators, primary screen, spliceosome inhibition project, cell-based, HEK293, splice +/- reporter (AID 1101); conditions: luminescence, 24 h, higher = more signal, called active from +8 up or from −8 down;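 further: HEK293 cells carrying a splicing-competent luciferase reporter gene; test concentration not given here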
# [5] = target: Fibroblast growth factor 10 (Homo sapiens) (UniProt O15520); assay: FGF10 binders on small-molecule microarrays, primary screen, biochemical, small-molecule microarray, 635 nm fluorescence (AID 1102); conditions: FGF10 binding, fluorescence 635 nm, higher = more signal
# [6] = test system: glycogen synthase kinase-3 (GSK3A per assay name; protocol says GSK3B); assay: GSK3 binders on small-molecule microarrays, primary screen, biochemical, small-molecule microarray, 635 nm fluorescence, GSK3A (AID 1103); conditions: small-molecule microarray binding, fluorescence 635 nm; higher = more signal; further: the record names both GSK3A and GSK3B
# [7] = target: Epidermal growth factor receptor (Homo sapiens) (UniProt P00533); assay: EGFR binders on small-molecule microarrays, primary screen, biochemical, small-molecule microarray, 635 nm fluorescence (AID 1104); conditions: EGFR binding, higher = more signal;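 further: score merges 667 nm emission intensity with spot signal to noise over triplicate slides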
# [8] = target: Follistatin-related protein 3 (Homo sapiens) (UniProt O95633); assay: FSTL3 binders on small-molecule microarrays, primary screen, biochemical, small-molecule microarray, 635 nm fluorescence (AID 1105); conditions: FSTL3 binding, higher = more signal;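 further: score merges emission near 667 nm and signal to noise per printed spot across three slides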
# [9] = target: Dickkopf-related protein 1 (Homo sapiens) (UniProt O94907); assay: DKK1 binders on small-molecule microarrays, primary screen, biochemical, small-molecule microarray, 635 nm fluorescence scan (AID 1106); conditions: DKK1 binding, higher = more signal;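 further: score merges emission near 667 nm with signal to noise over three replicate slides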
# [10] = test system: Inhibin beta A chain (activin A); assay: INHBA (activin A) binders on microarrays, primary screen, biochemical, small-molecule microarray, 635 nm fluorescence scan (AID 1107); conditions: small-molecule microarray binding, higher = more signal;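 further: mouse activin A protein probed at 4.33 µg/mL on printed slides; score merges bound-protein fluorescence near 667 nm with spot signal-to-noise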
# [11] = test system: Human papillomavirus type 1a protein E7 (residues 44-93); assay: HPV1a E7 fragment binders on microarrays, primary screen, biochemical, small-molecule microarray, residues 44-93, 635 nm fluorescence (AID 1108); conditions: small-molecule microarray binding, fluorescence 635 nm; higher = more signal;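 further: E7 fragment applied at 1 µg/mL in TBST for 1 h at 4 C; score combines spot fluorescence with its signal to noise ratio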
# [12] = modulators of HCV replicon luciferase signal, primary screen, HCV replication inhibitor project, Huh7 cells, luciferase reporter (AID 1109); conditions: 48 h, higher = more signal;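 further: huh7 hepatoma cells harbouring a luciferase neomycin HCV replicon reporter; luciferase luminescence as measure of HCV replicon replication; test concentration not given here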
# [13] = target: Left-right determination factor 2 (Homo sapiens) (UniProt O00292); assay: LEFTY2 binders on small-molecule microarrays, primary screen, biochemical, small-molecule microarray, 635 nm fluorescence scan (AID 1110); conditions: LEFTY2 binding, higher = more signal
# [14] = target: Calmodulin-1 (Homo sapiens) (UniProt P0DP23); assay: CALM1 binders on microarrays, EGTA buffer, profiling panel, biochemical, small-molecule microarray, Cy5-labelled CALM1 (AID 1111); conditions: Cy5-CALM1 binding fluorescence, higher = more signal;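 further: labelled calmodulin applied in Tris saline Tween buffer holding calcium plus EGTA and DTT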
# [15] = target: Calmodulin-1 (Homo sapiens) (UniProt P0DP23); assay: calcium-bound CALM1 binders on microarrays, profiling panel, artefact control for SMM control-protein annotation, biochemical, small-molecule microarray, Cy5-labelled CALM1, plus calcium (AID 1112); conditions: Cy5-CALM1 binding fluorescence, higher = more signal;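 further: score merges spot fluorescence with signal to noise from triplicate slides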
# [16] = small-molecule microarray binders of probe aWnt5a, primary screen, biochemical, biotinylated probe, 635/667 nm fluorescence (AID 1113); conditions: higher = more signal;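 further: score merges 667 nm fluorescence intensity with signal-to-noise per printed feature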
# [17] = small-molecule microarray binders of probe aShh, primary screen, biochemical, biotinylated probe, 635/667 nm fluorescence (AID 1114); conditions: higher = more signal;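 further: probe is biotin-labelled aShh protein from a stem cell growth factor screen; measures binding of labelled protein to compounds printed on the slide; score merges feature fluorescence at 667 nm with signal-to-noise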
# [18] = small-molecule microarray binders of probe aNog, primary screen, biochemical, biotinylated probe, 635/667 nm fluorescence (AID 1115); conditions: higher = more signal;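 further: probe is biotinylated aNog protein used at 0.15 µg/mL for 1 h at 4 C; z-score combines 667 nm fluorescence of each spot with its signal to noise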
# [19] = target: Torsin-1A-interacting protein 1 (Homo sapiens) (UniProt Q5JTV8); assay: LAP1 binders from COS7 cell lysate, primary screen, small-molecule microarray, 635/667 nm fluorescence (AID 1116); conditions: COS7-hLAP1 lysate binding, 635 nm fluorescence, higher = more signal
# [20] = target: Alpha-bungarotoxin (Bungarus multicinctus) (UniProt P60615); assay: alpha-bungarotoxin binders on microarray, profiling panel, artefact control for SMM control protein annotation, biochemical, small-molecule microarray, Alexa647 label, 635/667 nm fluorescence (AID 1117); conditions: alpha-BTX-A647 binding fluorescence, higher = more signal
# Chain of Alpha-bungarotoxin (Bungarus multicinctus) (P60615 whole entry, looked up): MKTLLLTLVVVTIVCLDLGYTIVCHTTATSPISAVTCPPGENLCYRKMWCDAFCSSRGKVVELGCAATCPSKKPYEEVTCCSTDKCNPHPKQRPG
# Chain of Fibroblast growth factor 10 (Homo sapiens) (O15520 whole entry, looked up): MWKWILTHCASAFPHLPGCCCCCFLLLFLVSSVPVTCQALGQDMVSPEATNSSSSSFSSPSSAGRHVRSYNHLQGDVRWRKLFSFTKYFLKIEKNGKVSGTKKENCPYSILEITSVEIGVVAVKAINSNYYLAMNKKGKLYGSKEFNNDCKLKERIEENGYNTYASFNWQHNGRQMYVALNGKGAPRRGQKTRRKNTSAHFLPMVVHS
# Chain of Torsin-1A-interacting protein 1 (Homo sapiens) (Q5JTV8 whole entry, looked up): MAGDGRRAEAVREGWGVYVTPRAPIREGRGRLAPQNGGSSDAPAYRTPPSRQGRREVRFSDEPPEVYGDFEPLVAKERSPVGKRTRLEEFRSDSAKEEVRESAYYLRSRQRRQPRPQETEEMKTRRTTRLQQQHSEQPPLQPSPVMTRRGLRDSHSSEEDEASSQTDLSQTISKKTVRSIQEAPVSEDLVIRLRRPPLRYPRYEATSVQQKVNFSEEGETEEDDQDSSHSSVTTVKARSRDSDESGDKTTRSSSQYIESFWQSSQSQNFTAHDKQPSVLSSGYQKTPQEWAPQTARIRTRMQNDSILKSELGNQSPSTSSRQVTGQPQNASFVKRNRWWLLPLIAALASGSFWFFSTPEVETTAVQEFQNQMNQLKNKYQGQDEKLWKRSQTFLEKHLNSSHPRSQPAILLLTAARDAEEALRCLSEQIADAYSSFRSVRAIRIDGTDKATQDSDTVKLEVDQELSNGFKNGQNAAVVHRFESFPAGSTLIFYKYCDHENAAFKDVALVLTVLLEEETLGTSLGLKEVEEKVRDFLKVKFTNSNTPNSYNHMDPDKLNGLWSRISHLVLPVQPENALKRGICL
# Chain of Dickkopf-related protein 1 (Homo sapiens) (O94907 whole entry, looked up): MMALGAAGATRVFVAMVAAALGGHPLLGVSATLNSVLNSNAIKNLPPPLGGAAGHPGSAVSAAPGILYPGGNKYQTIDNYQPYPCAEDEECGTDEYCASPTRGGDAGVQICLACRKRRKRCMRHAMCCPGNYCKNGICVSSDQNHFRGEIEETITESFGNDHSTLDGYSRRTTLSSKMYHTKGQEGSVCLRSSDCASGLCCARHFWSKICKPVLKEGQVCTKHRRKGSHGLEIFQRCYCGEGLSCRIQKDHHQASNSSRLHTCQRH
# Chain of Epidermal growth factor receptor (Homo sapiens) (P00533 whole entry, looked up): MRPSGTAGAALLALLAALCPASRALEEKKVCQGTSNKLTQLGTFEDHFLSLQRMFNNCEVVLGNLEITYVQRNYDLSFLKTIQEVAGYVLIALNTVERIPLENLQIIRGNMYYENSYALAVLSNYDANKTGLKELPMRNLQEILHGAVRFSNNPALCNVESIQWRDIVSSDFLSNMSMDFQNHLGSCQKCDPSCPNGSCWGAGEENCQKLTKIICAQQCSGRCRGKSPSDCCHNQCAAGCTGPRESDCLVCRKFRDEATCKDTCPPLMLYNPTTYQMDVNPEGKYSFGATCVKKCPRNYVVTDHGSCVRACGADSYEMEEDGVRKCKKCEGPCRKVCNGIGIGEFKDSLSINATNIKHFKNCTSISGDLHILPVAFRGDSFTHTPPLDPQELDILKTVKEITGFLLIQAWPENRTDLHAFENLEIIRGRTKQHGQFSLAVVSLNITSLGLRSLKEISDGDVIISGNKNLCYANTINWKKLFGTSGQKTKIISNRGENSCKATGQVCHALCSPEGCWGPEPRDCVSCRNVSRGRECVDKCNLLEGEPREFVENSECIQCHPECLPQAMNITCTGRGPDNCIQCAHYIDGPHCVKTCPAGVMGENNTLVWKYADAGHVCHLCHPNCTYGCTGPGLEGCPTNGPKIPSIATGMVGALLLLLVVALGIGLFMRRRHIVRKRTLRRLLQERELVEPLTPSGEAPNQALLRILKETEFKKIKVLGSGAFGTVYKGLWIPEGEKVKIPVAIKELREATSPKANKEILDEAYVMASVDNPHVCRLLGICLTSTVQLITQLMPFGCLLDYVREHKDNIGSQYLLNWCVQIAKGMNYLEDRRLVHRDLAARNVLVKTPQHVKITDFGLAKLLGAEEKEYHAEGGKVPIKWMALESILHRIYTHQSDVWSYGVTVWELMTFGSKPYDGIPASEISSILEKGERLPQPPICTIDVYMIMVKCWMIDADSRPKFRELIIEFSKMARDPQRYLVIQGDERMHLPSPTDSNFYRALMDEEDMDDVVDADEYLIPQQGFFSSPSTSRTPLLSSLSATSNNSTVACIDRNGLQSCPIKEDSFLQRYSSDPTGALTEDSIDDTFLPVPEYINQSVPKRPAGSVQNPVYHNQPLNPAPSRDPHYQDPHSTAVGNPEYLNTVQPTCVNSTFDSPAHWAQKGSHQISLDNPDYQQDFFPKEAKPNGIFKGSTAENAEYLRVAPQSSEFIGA
# Chain of Follistatin-related protein 3 (Homo sapiens) (O95633 whole entry, looked up): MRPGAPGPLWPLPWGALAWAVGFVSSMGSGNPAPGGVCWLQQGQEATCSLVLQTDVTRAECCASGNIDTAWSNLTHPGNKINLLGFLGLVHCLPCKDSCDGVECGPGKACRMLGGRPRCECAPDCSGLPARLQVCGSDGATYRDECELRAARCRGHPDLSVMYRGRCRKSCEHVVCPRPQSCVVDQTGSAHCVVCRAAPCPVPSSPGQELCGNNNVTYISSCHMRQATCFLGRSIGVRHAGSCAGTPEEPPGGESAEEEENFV
# Chain of Left-right determination factor 2 (Homo sapiens) (O00292 whole entry, looked up): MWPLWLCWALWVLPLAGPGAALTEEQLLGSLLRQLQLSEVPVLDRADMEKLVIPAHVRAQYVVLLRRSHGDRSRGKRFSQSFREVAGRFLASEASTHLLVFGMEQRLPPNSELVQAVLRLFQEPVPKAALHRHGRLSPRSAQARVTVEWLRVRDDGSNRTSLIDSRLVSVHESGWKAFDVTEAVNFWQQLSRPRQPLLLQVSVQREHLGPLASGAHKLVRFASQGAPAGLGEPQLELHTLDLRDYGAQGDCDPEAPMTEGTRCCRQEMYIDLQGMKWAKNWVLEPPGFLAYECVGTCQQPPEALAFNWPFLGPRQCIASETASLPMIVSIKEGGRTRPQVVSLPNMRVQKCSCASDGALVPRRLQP
Structure (SMILES),composite z-score [1],composite z-score [2],composite z-score [3],z-score [4],composite z-score [5],composite z-score [6],composite z-score [7],composite z-score [8],composite z-score [9],composite z-score [10],composite z-score [11],z-score [12],composite z-score [13],composite z-score [14],composite z-score [15],composite z-score [16],composite z-score [17],composite z-score [18],composite z-score [19],composite z-score [20]
C=CCNC(=O)[C@@H]1[C@H]2C(=O)O[C@H](c3ccccc3)[C@H](c3ccccc3)N2[C@H](c2ccccc2OCCO)[C@@]12C(=O)N(C(=O)OCCOC)c1ccc(C#CCCO)cc12,1.05,-0.274,0.272,-0.821 (inactive),1.35,1.23,0.266,0.904,0.312,0.241,1.34,-1.82,0.0333,1.66,0.428,-0.006,0.131,-0.305,0.87,0.274
COC(=O)[C@H](Cc1ccc(O)cc1)N1CC2=CCCC=C[C@@H]2[C@H]1[C@H](O)Cc1ccccc1,0.751,-0.301,-0.538,-1.07 (inactive),0.477,-0.159,0.72,0.255,0.0139,0.493,-0.615,-0.798,0.45,-0.197,-0.757,-0.157,-0.138,-0.292,0.0548,0.0212
COCCOC(=O)N1C(=O)[C@@]2(c3cc(C#Cc4ccc(OC)cc4)ccc31)[C@H](C(=O)Nc1nc3ccccc3s1)[C@H]1C(=O)O[C@H](c3ccccc3)[C@H](c3ccccc3)N1[C@@H]2c1ccccc1OCCO,0.655,-0.0582,-0.149,-2.03 (inactive),0.517,0.731,0.29,0.909,0.534,0.629,0.773,-1.43,0.615,1.5,0.747,-0.299,-0.138,-0.7,0.188,0.968
CCCCC(=C=CC[C@@H](O)c1cccc(OCCO)c1)CCO,1.36,-0.252,0.254,0.413 (inactive),0.504,-0.224,-0.556,-0.254,-0.591,0.134,-0.333,-0.165,-0.125,-0.494,0.181,-0.18,0.0121,-0.405,0.297,2.16
CC(C)[Si](C#CCCCC#N)(O[C@H](c1ccccc1)c1cn([C@H](C)c2ccccc2)nn1)C(C)C,0.475,0.0086,-0.453,-3.01 (inactive),0.524,0.973,0.22,1.08,0.668,-0.301,1.21,-1.91,0.392,-0.0129,-0.0984,-0.0924,0.318,-0.262,0.137,0.18
CC=CC(O)C1C=CC2C(=O)N(C)C(=O)C2N1NC(=O)OC(C)(C)C (stereo not given),0.589,0.112,-0.388,1.54 (inactive),0.216,0.423,0.271,0.864,0.739,1.04,-1.08,0.381,0.478,0.127,-0.516,-0.101,-0.206,-0.135,0.512,0.277
